Inconclusive results are not listed. Where a call stands in place of a potency, no number is given. Unmarked numbers belong to inactive results. The source made the active and inactive calls. Calls follow the shape of the dose curve; as a rule, active = well fitted inhibition curve with a large enough effect in the signal ratio in the repeat runs (not every such curve was filed as active); inconclusive = weak or mixed curves, or effect the other way; inactive = no such curve, though single readings can be large or run the other way; the % refers to the signal ratio.
Molecular target: Bile acid receptor (Homo sapiens) (UniProt Q96RI1)
Sequence (Q96RI1 whole entry, looked up): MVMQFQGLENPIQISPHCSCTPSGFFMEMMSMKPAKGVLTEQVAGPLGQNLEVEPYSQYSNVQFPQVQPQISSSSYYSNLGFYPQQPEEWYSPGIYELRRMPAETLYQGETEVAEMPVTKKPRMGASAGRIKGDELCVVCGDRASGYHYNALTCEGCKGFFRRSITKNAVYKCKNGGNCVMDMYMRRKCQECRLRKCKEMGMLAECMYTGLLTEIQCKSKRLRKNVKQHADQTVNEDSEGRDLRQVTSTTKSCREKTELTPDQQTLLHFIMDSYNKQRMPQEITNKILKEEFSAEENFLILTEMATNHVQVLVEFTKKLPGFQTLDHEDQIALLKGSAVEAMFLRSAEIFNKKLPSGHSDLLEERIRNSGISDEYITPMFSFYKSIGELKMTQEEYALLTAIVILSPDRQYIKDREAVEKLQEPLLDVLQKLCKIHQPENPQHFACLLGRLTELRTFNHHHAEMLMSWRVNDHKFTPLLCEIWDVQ
Assay: qHTS assay to identify small molecule antagonists of the farnesoid-X-receptor (FXR) signaling pathway (AID 743217)
Conditions: HEK293T FXR-UAS-bla, beta-lactamase ratio, CDCA-stimulated, 16 h; series mostly up to 62.6 µM
From the text: U.S. Tox21 Program National Center for Advancing Translational Sciences [NCATS] NIH Chemical Genomics Center [NCGC] U.S. Environmental Protection Agency [EPA] National Institutes of Environmental Health Sciences [NIEHS] National Toxicology Program [NTP] U.S. Food and Drug Administration [FDA] Tox21 Assay Overview: The farnesoid-X-receptor (FXR), a nuclear hormone receptor, is highly expressed in liver, intestine, kidney and adrenal cortex. Natural ligands of FXR are the bile acids (Cholic acid, Chenodeoxy cholic acid etc). FXR is an important regulator of diverse metabolic pathways, including the bile acid homeostasis, lipid and glucose metabolisms. FXR regulates the expression of target genes by binding either as a monomer or as a heterodimer with the retinoid X receptor (RXR). Numerous studies have reported that FXR exerts protective function during cholestasis, diabetes, liver regeneration, and cancer. To identify compounds that inhibit FXR signaling, GeneBLAzer FXR-UAS-bla HEK 293T cell line (Invitrogen, Carlsbad, CA) containing a beta-lactamase reporter gene under the control of a UAS response element was used to screen the Tox21 10K compound library.
Tox21 Assay Protocol Summary: FXR-bla cells were dispensed at 5000 cells/5uL/well in 1536-well black wall/clear bottom plates using a Multidrop Combi (Thermo Fisher Scientific, Waltham, MA) dispenser. After the assay plates were incubated at 37C and 5% CO2 for 5 h, 23 nL of compounds dissolved in DMSO, positive controls or DMSO only was transferred to the assay plate by a Pintool station (Kalypsys, San Diego, CA), followed by addition of 1 uL Chenodeoxycholic acid (50 uM, final concentration in the wells). The assay plates were incubated at 37C for 16 h. After 1 uL of LiveBLAzerTM B/G FRET substrate was added using a Bioraptr Flying Reagent Dispenser (FRD) workstation (Beckman Coulter, Indianapolis, IN), the plates were incubated at room temperature for 2 h, and fluorescence intensity was measured by an Envision plate reader (PerkinElmer, Shelton, CT).
Potency is read from the fitted curve at half-maximal effect.

Compound	Potency	activity change, negative = inhibition
CCCCOC(=O)CCCCCCCC(=O)OCCCC	inactive	
CC(C)Cc1ccc(C(C)C(=O)OCc2ccccn2)cc1 (stereo not given)	inactive	
CN1C[C@H]2c3ccccc3Oc3ccc(Cl)cc3[C@@H]2C1	inactive	
C/C=C/C=C/CO	inactive	
CCN(CC)c1ccc2c(-c3ccccc3C(=O)O)c3ccc(=[N+](CC)CC)cc-3oc2c1	inactive	
CCOC(=O)COC(=O)c1cc(Oc2ccc(C(F)(F)F)cc2Cl)ccc1[N+](=O)[O-]	inactive	
C=C1[C@H]2CC[C@@H]3[C@H]2C(C)(C)CCC[C@]13C	inactive	
C=CCOc1ccccc1OCC(O)CNC(C)C (stereo not given)	inactive	
Cc1cccc(C)c1NC(=O)CN(CC(=O)O)CC(=O)O	inactive	
C1CCCNCCC1	inactive	
COCC(C)OC(C)=O (stereo not given)	inactive	
CCCCC1=NC2(CCCC2)C(=O)N1Cc1ccc(-c2ccccc2-c2nn[nH]n2)cc1	inactive	
CC1CCC(=O)C1=O (stereo not given)	inactive	
C=C1C(=C/C=C2\CCC[C@]3(C)[C@@H]([C@H](C)/C=C/[C@@H](O)C4CC4)CC[C@@H]23)C[C@@H](O)C[C@@H]1O	29.8 µM (active)	
CN1CCC(=C2c3ccccc3Sc3ccccc32)CC1	inactive	
CCCOC(C(=O)OC1CCN(C)CC1)(c1ccccc1)c1ccccc1	inactive	
CCC(C)O (stereo not given)	inactive	
C#CCN(C)CCCOc1ccc(Cl)cc1Cl	inactive	
CC1OC(=O)C(C)OC1=O (stereo not given)	inactive	
O=C(O)C(S)C(S)C(=O)O (stereo not given)	inactive	

Compound	Potency	activity change, negative = inhibition
CN(C)CCOC(c1ccccc1)c1ccc(Br)cc1 (stereo not given)	inactive	
CC(COCCO)OCCO (stereo not given)	inactive	
CCCCC(CC)COC(=O)CCCCCCCCC(=O)OCC(CC)CCCC (stereo not given)	inactive	
CCN(CC)c1ccc(C(=C2C=CC(=[N+](CC)CC)C=C2)c2cc(S(=O)(=O)O)ccc2S(=O)(=O)[O-])cc1	inactive	
CCn1cc(C(=O)O)c(=O)c2cnc(N3CCNCC3)nc21	inactive	
COc1ccc(-c2nc3ccc(C4=NNC(=O)CC4C)cc3[nH]2)cc1 (stereo not given)	29.8 µM (active)	
CCCCC	inactive	
CN(C)C(=O)NC1(c2ccccc2)CCN(CC[C@@]2(c3ccc(F)c(F)c3)CN(C(=O)c3ccccc3)CCO2)CC1	inactive	
CC(=O)c1cccc([N+](=O)[O-])c1	inactive	
Brc1c2ccccc2c(Br)c2ccccc12		14.8% [at 5.95 µM]
O=C(Cl)c1cc(C(=O)Cl)cc(C(=O)Cl)c1	inactive	
CCCn1cnc2c1c(=O)n(CCCCC(C)=O)c(=O)n2C	inactive	
CC1(c2ccccc2)OC(C(=O)O)=CC1=O (stereo not given)	inactive	
Clc1ccc2c(c1)CCc1cccnc1C2=C1CCNCC1	29.8 µM (active)	
C=C(C)C(=O)OCC	inactive	
CN(C)CCN(Cc1ccc(Cl)cc1)c1ccccn1	inactive	
COc1cc(Cl)ccc1Oc1ccc(Cl)cc1Cl	inactive	
NC(=O)C(c1ccccc1)(c1ccccc1)[C@@H]1CCN(CCc2ccc3c(c2)CCO3)C1	inactive	
CCOC(=O)NCCOc1ccc(Oc2ccccc2)cc1	inactive	
O=C1[C@H]2CCCC[C@H]2C(=O)N1CCCCN1CCN(c2nsc3ccccc23)CC1	inactive	

From PubChem BioAssay (Tox21)
